Key:
Assay in all cases: SPOT peptide array binding signal intensity (averaged, normalized) (arbitrary units (background-subtracted, floor 0; scale differs between SH3 domains)); higher = stronger binding of the SH3 domain to the peptide
ScBbc1 = biological target: ScBbc1
Method in brief: (§1)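 Spot intensities were captured after detection with anti-GST antibody, an HRP-linked anti-mouse secondary and luminol, and quantified with Genespotter. The probes were GST-fused SH3 domains from four yeast species, produced in E. coli BL21(DE3), purified on glutathione Sepharose and incubated at 10 μg/ml overnight at 4°C on cellulose-bound synthetic 15-mer peptides with cysteines replaced by serines. Binding signal is the normalized, background-subtracted spot intensity averaged over replicates, and its arbitrary units differ between domains.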

ScBem1-D1 = biological target: ScBem1-D1
Method in brief: as §1

ScBzz1-D1 = biological target: ScBzz1-D1
Method in brief: as §1

ScBzz1-D2 = biological target: ScBzz1-D2
Method in brief: as §1

ScCyk3 = biological target: ScCyk3
Method in brief: as §1

ScFus1 = biological target: ScFus1
Method in brief: as §1

ScHof1 = biological target: ScHof1
Method in brief: as §1

ScHse1 = biological target: ScHse1
Method in brief: as §1

ScLsb1 = biological target: ScLsb1
Method in brief: as §1

ScLsb2 = biological target: ScLsb2
Method in brief: as §1

ScLsb3 = biological target: ScLsb3
Method in brief: as §1

ScLsb4 = biological target: ScLsb4
Method in brief: as §1

ScMyo3 = biological target: ScMyo3
Method in brief: as §1

ScMyo5 = biological target: ScMyo5
Method in brief: as §1

ScNbp2 = biological target: ScNbp2
Method in brief: as §1

ScPex13 = biological target: ScPex13
Method in brief: as §1

ScRvs167 = biological target: ScRvs167
Method in brief: as §1

ScSho1 = biological target: ScSho1
Method in brief: as §1

ScSla1-D1-D2 = biological target: ScSla1-D1-D2
Method in brief: as §1

ScSla1-D3 = biological target: ScSla1-D3
Method in brief: as §1

SpAbp1-D1 = biological target: SpAbp1-D1
Method in brief: as §1

SpBbc1 = biological target: SpBbc1
Method in brief: as §1

SpBzz1-D1 = biological target: SpBzz1-D1
Method in brief: as §1

SpBzz1-D2 = biological target: SpBzz1-D2
Method in brief: as §1

SpCyk3 = biological target: SpCyk3
Method in brief: as §1

SpHof1 = biological target: SpHof1
Method in brief: as §1

SpHof1-2 = biological target: SpHof1-2
Method in brief: as §1

SpHof1-3 = biological target: SpHof1-3
Method in brief: as §1

SpHse1 = biological target: SpHse1
Method in brief: as §1

SpLsb1 = biological target: SpLsb1
Method in brief: as §1

SpLsb4 = biological target: SpLsb4
Method in brief: as §1

SpMyo1 = biological target: SpMyo1
Method in brief: as §1

SpNbp2 = biological target: SpNbp2
Method in brief: as §1

SpPex13 = biological target: SpPex13
Method in brief: as §1

SpRvs167 = biological target: SpRvs167
Method in brief: as §1

SpSla1-D1-D2 = biological target: SpSla1-D1-D2
Method in brief: as §1

SpSla1-D3 = biological target: SpSla1-D3
Method in brief: as §1

FVLRYYILIPHEQWD
SPOT peptide array binding signal intensity (ScBbc1): ≤ 0
SPOT peptide array binding signal intensity (ScBem1-D1): 14.5
SPOT peptide array binding signal intensity (ScBzz1-D1): 14
SPOT peptide array binding signal intensity (ScBzz1-D2): 28
SPOT peptide array binding signal intensity (ScCyk3): 35
SPOT peptide array binding signal intensity (ScFus1): 1310
SPOT peptide array binding signal intensity (ScHof1): ≤ 0
SPOT peptide array binding signal intensity (ScHse1): 1060
SPOT peptide array binding signal intensity (ScLsb1): ≤ 0
SPOT peptide array binding signal intensity (ScLsb2): 1.5
SPOT peptide array binding signal intensity (ScLsb3): 67
SPOT peptide array binding signal intensity (ScLsb4): 5
SPOT peptide array binding signal intensity (ScMyo3): 1.5
SPOT peptide array binding signal intensity (ScMyo5): 3
SPOT peptide array binding signal intensity (ScNbp2): 187
SPOT peptide array binding signal intensity (ScPex13): 7.5
SPOT peptide array binding signal intensity (ScRvs167): 9.83
SPOT peptide array binding signal intensity (ScSho1): 1100
SPOT peptide array binding signal intensity (ScSla1-D1-D2): 7.5
SPOT peptide array binding signal intensity (ScSla1-D3): 51
SPOT peptide array binding signal intensity (SpAbp1-D1): 59.5
SPOT peptide array binding signal intensity (SpBbc1): 2
SPOT peptide array binding signal intensity (SpBzz1-D1): 20.5
SPOT peptide array binding signal intensity (SpBzz1-D2): 3.25
SPOT peptide array binding signal intensity (SpCyk3): 27.5
SPOT peptide array binding signal intensity (SpHof1): 79.5
SPOT peptide array binding signal intensity (SpHof1-2): 32.5
SPOT peptide array binding signal intensity (SpHof1-3): 554
SPOT peptide array binding signal intensity (SpHse1): 954
SPOT peptide array binding signal intensity (SpLsb1): 2.5
SPOT peptide array binding signal intensity (SpLsb4): 11.5
SPOT peptide array binding signal intensity (SpMyo1): 13.2
SPOT peptide array binding signal intensity (SpNbp2): 574
SPOT peptide array binding signal intensity (SpPex13): 47.5
SPOT peptide array binding signal intensity (SpRvs167): 10.7
SPOT peptide array binding signal intensity (SpSla1-D1-D2): 1
SPOT peptide array binding signal intensity (SpSla1-D3): 9.5

Reference: the supplement of paper PMC4466140
